# Assay results reported in PubChem BioAssay (Tox21).
# Records with an inconclusive call do not appear. Where a call stands in place of a potency, no number is given. Active and inactive are the calls of the source. Unless noted, calls come from the whole dose curve; as a rule, active = well fitted curve in the direction sought with a large enough effect in the repeat runs; inconclusive = weak or mixed curves; inactive = no such curve, though single readings can be large; an effect the other way counts as inactive or inconclusive.
# Tests used:
# [1] = qHTS assay to identify small molecule agonists of the peroxisome proliferator-activated receptor delta (PPARd) signaling pathway - cell viability counter screen (AID 743211); note: nearly all actives have a fitted effect of over 55% in size
# How it was run: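 Viability of GeneBLAzer PPARd UAS-bla HEK293H cells was assessed after 17 h compound incubation at 37C, using CellTiter-Glo reagent added after the reporter read and luminescence recorded 30 min later.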
# [2] = biological target: Peroxisome proliferator-activated receptor delta (Homo sapiens) (UniProt Q03181); test: qHTS assay to identify small molecule agonists of the peroxisome proliferator-activated receptor delta (PPARd) signaling pathway (AID 743212; calls by dose curve)
# How it was run: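 Quantitative high-throughput agonist screen in a HEK293H beta-lactamase reporter line under UAS control. Compounds in DMSO, at 37 C. Fluorescence read after 2 h with FRET substrate at room temperature.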
# [3] = qHTS assay to identify small molecule antagonists of the peroxisome proliferator-activated receptor delta (PPARd) signaling pathway - cell viability counter screen (AID 743213); note: nearly all actives have a fitted effect of over 50% in size
# How it was run: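 Same-well viability: cells pre-incubated 5 h, dosed with compound plus 300 nM L165041, kept 17 h at 37 C, FRET substrate 2 h RT, then CellTiter-Glo 30 min RT and luminescence.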
# [4] = biological target: Peroxisome proliferator-activated receptor delta (Homo sapiens) (UniProt Q03181); test: qHTS assay to identify small molecule antagonists of the peroxisome proliferator-activated receptor delta (PPARd) signaling pathway (AID 743215; active = well fitted inhibition curve with a large enough effect in the signal ratio in the repeat runs, not every such curve was filed as active; the % refers to the signal ratio;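 note: cells stimulated with agonist L165041 at 300 nM final during compound exposure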; note: potency is the fitted concentration of half-maximal effect)
# How it was run: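 Inhibition of L165041-driven (300 nM final) PPARd signaling is scored in HEK293H UAS-bla cells. Exposure lasts 17 h at 37 C; beta-lactamase activity is then read by FRET substrate fluorescence after 2 h at room temperature.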
# [5] = qHTS assay to identify small molecule antagonists of the farnesoid-X-receptor (FXR) signaling pathway - cell viability counter screen (AID 743221; active = well fitted cell-killing curve with a large enough effect in the repeat runs, not every such curve was filed as active; note: nearly all actives have a fitted effect of over 50% in size)
# How it was run: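 Quantitative HTS of the Tox21 10K library run in parallel with the beta-lactamase reporter read. HEK 293T cells carrying a UAS-driven bla reporter got compound and 50 uM CDCA (final) for 16 h; ATP-based luminescence followed.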
# [6] = biological target: Vitamin D3 receptor (Homo sapiens) (UniProt P11473); test: qHTS assay to identify small molecule agonists of the vitamin D receptor (VDR) signaling pathway (AID 743222; calls by dose curve)
# How it was run: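 Quantitative HTS agonist-mode screen: compounds in DMSO were pin-transferred onto VDR-bla cells and incubated 16 h at 37C, 5% CO2. Reporter activity was detected with LiveBLAzer B/G FRET substrate after 2 h at room temperature.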
# [7] = biological target: Vitamin D3 receptor (Homo sapiens) (UniProt P11473); test: qHTS assay to identify small molecule antagonists of the vitamin D receptor (VDR) signaling pathway (AID 743223; active = well fitted inhibition curve with a large enough effect in the signal ratio in the repeat runs, not every such curve was filed as active; the % refers to the signal ratio)
# How it was run: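 Fluorescence from LiveBLAzer B/G FRET substrate, read after 2 h at room temperature, reflects beta-lactamase reporter activity in VDR-bla cells treated 16 h at 37C with compounds and agonist 1alpha,25-dihydroxyvitamin D3 (3 nM final).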
# [8] = qHTS assay to identify small molecule agonists of the vitamin D receptor (VDR) signaling pathway - cell viability counter screen (AID 743224); note: series mostly up to about 63 µM; nearly all actives have a fitted effect of over 50% in size
# How it was run: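 Viability is measured in the same wells as the VDR-bla reporter assay: after 16 h compound treatment and 2 h substrate loading, CellTiter-Glo is added and luminescence read 30 min later.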
# [9] = qHTS assay to identify small molecule antagonists of the vitamin D receptor (VDR) signaling pathway - cell viability counter screen (AID 743225); note: nearly all actives have a fitted effect of over 50% in size
# How it was run: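 Cells (VDR-UAS-bla HEK 293T) are plated, rested 4 h at 37C, dosed with compound and 3 nM final 1-alpha,25-dihydroxy vitamin D3, and incubated 16 h. Viability is taken from CellTiter-Glo luminescence in the reporter wells.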
# [10] = qHTS assay to identify small molecule agonists of the NFkB signaling pathway (AID 1159509; active = well fitted curve in the direction sought with a large enough effect in the signal ratio in the repeat runs, not every such curve was filed as active; the % refers to the signal ratio; note: series mostly up to about 61 µM)
# How it was run: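 NFkB-bla ME-180 cells with a beta-lactamase reporter under an NF-kB response element were plated overnight, treated with compounds in DMSO for 5 hr at 37 C, then loaded with FRET substrate for 1.5 hr at room temperature.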
# [11] = qHTS assay to identify small molecule agonists of the NFkB signaling pathway - cell viability counter screen (AID 1159515; calls by dose curve; note: series mostly up to about 61 µM; nearly all actives have a fitted effect of over 55% in size)
# How it was run: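 Multiplexed viability readout: after the 5 hr compound exposure and 1.5 hr FRET substrate step, CellTiter-Glo reagent went into the same NFkB-bla ME-180 wells; ATP luminescence was measured after 30 min at room temperature.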
# [12] = qHTS assay to identify small molecule agonists of the endoplasmic reticulum stress response signaling pathway (AID 1159516; active = well fitted activation curve with a large enough effect in the signal ratio in the repeat runs, not every such curve was filed as active; the % refers to the signal ratio)
# How it was run: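 Tox21 10K library screened in quantitative HTS format on ESRE-bla HeLa cells, a beta-lactamase reporter under ER stress response element control; 5 hr treatment, FRET read.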
# [13] = qHTS assay to identify small molecule agonists of the endoplasmic reticulum stress response signaling pathway - cell viability counter screen (AID 1159517; calls by dose curve)
# How it was run: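 Counter-screen wells were identical to the reporter wells. Cells were plated at 1,500 per well and dosed for 5 hr, then read for luminescence 30 min after CellTiter-Glo addition.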
# [14] = qHTS assay to identify small molecule antagonists of the retinoid-related orphan receptor gamma (ROR-gamma) signaling pathway - cell viability counter screen (AID 1159520); note: nearly all actives have a fitted effect of over 50% in size
# How it was run: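 Tet-on ROR gamma CHO cells were given compounds for 2 hr, then doxycycline hyclate at 1 uM final, and incubated 16 hr at 37 C. Viability was measured as ATP content by CellTiter-Glo luminescence.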
# [15] = biological target: Nuclear receptor ROR-gamma (Homo sapiens) (UniProt P51449); test: qHTS assay to identify small molecule antagonists of the retinoid-related orphan receptor gamma (ROR-gamma) signaling pathway (AID 1159521)
# How it was run: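 RORγ antagonism is scored from reduced reporter luminescence in Tet-on CHO cells. Induction used 1 uM final doxycycline hyclate for 16 h at 37 C, following a 2 h compound exposure.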
# [16] = qHTS assay to identify small molecule agonists of the AP-1 signaling pathway (AID 1159526; calls by dose curve)
# [17] = biological target: Bile acid receptor (Homo sapiens) (UniProt Q96RI1); test: qHTS assay to identify small molecule antagonists of the farnesoid-X-receptor (FXR) signaling pathway (AID 743217; active = well fitted inhibition curve with a large enough effect in the signal ratio in the repeat runs, not every such curve was filed as active; the % refers to the signal ratio)
# How it was run: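 Antagonist mode against 50 uM (final) chenodeoxycholic acid stimulation in FXR-bla HEK 293T cells, 16 h at 37 °C. Inhibition detected as reduced beta-lactamase activity via LiveBLAzer B/G FRET fluorescence after 2 h at room temperature.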
# [18] = qHTS assay to identify small molecule agonists of the farnesoid-X-receptor (FXR) signaling pathway - cell viability counter screen (AID 743218); note: nearly all actives have a fitted effect of over 45% in size
# How it was run: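 Cytotoxicity counter-screen run in parallel, same wells: FXR-UAS-bla HEK 293T cells dosed 16 h at 37 C, viability read by CellTiter-Glo luminescence after 30 min at room temperature.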
# [19] = biological target: Bile acid receptor (Homo sapiens) (UniProt Q96RI1); test: qHTS assay to identify small molecule agonists of the farnesoid-X-receptor (FXR) signaling pathway (AID 743220; active = well fitted activation curve with a large enough effect in the signal ratio in the repeat runs, not every such curve was filed as active; the % refers to the signal ratio)
# How it was run: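 Beta-lactamase reporter under UAS control in GeneBLAzer FXR HEK 293T cells (5000/well) measured with LiveBLAzer FRET substrate after 2 h at room temperature. Compound exposure lasted 16 h at 37C.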
# [20] = qHTS assay to identify small molecule agonists of the AP-1 signaling pathway - cell viability counter screen (AID 1159525; calls by dose curve; note: nearly all actives have a fitted effect of over 55% in size)
# How it was run: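 AP-1-bla ME-180 cells in Opti-MEM with 0.5% dialyzed FBS, compound exposure 5 h at 37 C in 15-point titration. Viability read in the same wells as ATP content by CellTiter-Glo luminescence, normalised to tetra-n-octylammonium bromide and DMSO controls.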
# Vitamin D3 receptor (Homo sapiens), sequence (P11473 whole entry, looked up): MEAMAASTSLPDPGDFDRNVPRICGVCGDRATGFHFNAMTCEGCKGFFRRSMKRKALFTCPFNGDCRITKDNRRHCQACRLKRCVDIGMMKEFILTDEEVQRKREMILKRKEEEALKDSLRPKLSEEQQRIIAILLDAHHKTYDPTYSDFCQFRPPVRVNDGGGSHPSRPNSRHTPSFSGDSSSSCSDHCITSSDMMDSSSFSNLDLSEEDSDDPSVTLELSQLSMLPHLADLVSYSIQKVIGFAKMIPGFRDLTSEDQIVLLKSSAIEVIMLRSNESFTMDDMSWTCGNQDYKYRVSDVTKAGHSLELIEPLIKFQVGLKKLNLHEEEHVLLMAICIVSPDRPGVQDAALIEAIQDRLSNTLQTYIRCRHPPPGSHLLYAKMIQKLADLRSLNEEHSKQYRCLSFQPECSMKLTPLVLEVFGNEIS
# Bile acid receptor (Homo sapiens), sequence (Q96RI1 whole entry, looked up): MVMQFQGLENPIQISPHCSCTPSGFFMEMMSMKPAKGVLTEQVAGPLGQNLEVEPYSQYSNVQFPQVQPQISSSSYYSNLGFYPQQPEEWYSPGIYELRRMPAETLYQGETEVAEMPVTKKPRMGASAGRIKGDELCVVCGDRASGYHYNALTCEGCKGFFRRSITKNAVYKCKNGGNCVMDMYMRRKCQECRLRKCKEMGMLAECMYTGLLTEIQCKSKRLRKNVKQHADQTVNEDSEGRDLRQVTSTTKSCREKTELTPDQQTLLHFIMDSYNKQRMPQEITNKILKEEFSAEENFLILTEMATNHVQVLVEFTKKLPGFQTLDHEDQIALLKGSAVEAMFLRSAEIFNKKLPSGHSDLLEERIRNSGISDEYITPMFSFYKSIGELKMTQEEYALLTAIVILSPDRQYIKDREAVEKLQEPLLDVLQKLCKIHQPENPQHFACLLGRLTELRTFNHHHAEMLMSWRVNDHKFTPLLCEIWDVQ
# Peroxisome proliferator-activated receptor delta (Homo sapiens), sequence (Q03181 whole entry, looked up): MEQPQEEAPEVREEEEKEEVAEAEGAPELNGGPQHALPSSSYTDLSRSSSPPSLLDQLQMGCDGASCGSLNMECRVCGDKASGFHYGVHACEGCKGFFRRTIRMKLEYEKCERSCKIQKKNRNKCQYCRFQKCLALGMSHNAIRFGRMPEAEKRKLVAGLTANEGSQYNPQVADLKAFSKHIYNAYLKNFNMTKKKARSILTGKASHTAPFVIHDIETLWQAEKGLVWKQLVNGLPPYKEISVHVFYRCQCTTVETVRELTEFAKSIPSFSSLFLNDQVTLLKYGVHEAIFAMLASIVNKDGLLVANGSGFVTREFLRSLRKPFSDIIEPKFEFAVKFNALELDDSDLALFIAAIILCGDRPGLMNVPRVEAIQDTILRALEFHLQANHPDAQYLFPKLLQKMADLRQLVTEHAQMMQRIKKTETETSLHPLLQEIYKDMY
SMILES,Potency [1],outcome [2],Potency [3],Potency [4],Potency [5],outcome [6],outcome [7],Potency [8],Potency [9],outcome [10],outcome [11],outcome [12],outcome [13],outcome [14],Potency [15],outcome [16],outcome [17],Potency [18],outcome [19],Potency [20]
Cc1c(NC(C)C)c(=O)n(-c2ccccc2)n1C,inactive,inactive,inactive,inactive,inactive,inactive,inactive,inactive,inactive,inactive,inactive,inactive,inactive,inactive,inactive,inactive,–,–,–,–
CCCCOCCOCCOCc1cc2c(cc1CCC)OCO2,–,–,inactive,–,inactive,–,–,inactive,inactive,inactive,inactive,inactive,inactive,inactive,inactive,inactive,inactive,inactive,inactive,–
C=CCS(=O)(=O)O,inactive,inactive,inactive,inactive,–,–,–,inactive,inactive,inactive,inactive,inactive,–,inactive,inactive,inactive,inactive,inactive,inactive,inactive
CC(C)CNCC(C)C,inactive,inactive,inactive,inactive,inactive,inactive,–,inactive,inactive,inactive,inactive,inactive,inactive,inactive,inactive,inactive,inactive,inactive,inactive,–
CCCCC(CC)COC(=O)c1ccccc1O (configuration not stated),inactive,inactive,inactive,inactive,inactive,inactive,inactive,inactive,inactive,inactive,inactive,inactive,inactive,inactive,inactive,inactive,–,inactive,–,–
O=c1cc(-c2ccccc2)oc2ccccc12,inactive,inactive,inactive,inactive,inactive,inactive,inactive,inactive,inactive,inactive,inactive,inactive,inactive,inactive,–,inactive,–,–,–,–
COC(=O)CC(C)=O,inactive,inactive,inactive,inactive,inactive,–,–,inactive,inactive,inactive,inactive,inactive,inactive,inactive,inactive,inactive,–,–,–,–
CC(C)(c1ccc(O)cc1)c1ccc(O)cc1,inactive,inactive,–,24.3 µM (active),inactive,–,–,inactive,inactive,inactive,inactive,inactive,inactive,inactive,–,inactive,–,inactive,–,–
CC(C[N+](C)(C)C)OC(N)=O (configuration not stated),inactive,inactive,inactive,inactive,inactive,–,–,inactive,inactive,inactive,inactive,inactive,inactive,inactive,inactive,inactive,inactive,inactive,inactive,–
CCOc1ccc(C(=O)OCCN(CC)CC)cc1,–,–,inactive,–,inactive,inactive,inactive,inactive,inactive,inactive,inactive,inactive,inactive,inactive,inactive,inactive,inactive,–,inactive,inactive
CCCCCCCCCCCCCCCCC,inactive,inactive,inactive,inactive,inactive,inactive,inactive,–,inactive,inactive,inactive,inactive,–,inactive,inactive,inactive,inactive,inactive,inactive,inactive
CCOC(=O)c1cccc(N)c1,inactive,inactive,inactive,inactive,inactive,inactive,inactive,inactive,inactive,inactive,inactive,inactive,inactive,inactive,inactive,inactive,–,inactive,–,–
CN(C)CCCSc1ccccc1NC(=O)/C=C/c1ccccc1,inactive,inactive,inactive,inactive,inactive,inactive,inactive,–,inactive,inactive,inactive,inactive,inactive,inactive,inactive,inactive,–,–,inactive,–
CCN1CCC[C@H]1CNC(=O)c1c(O)c(Cl)cc(Cl)c1OC,inactive,inactive,–,–,–,–,–,inactive,inactive,inactive,inactive,inactive,inactive,inactive,inactive,inactive,–,inactive,–,–
c1ccc(CC2=NCCN2)cc1,inactive,–,–,–,inactive,–,–,inactive,inactive,inactive,inactive,inactive,inactive,inactive,inactive,inactive,inactive,–,inactive,–
